Data on 29 molecules can be found in the supplement of paper PMC8253809.

Values joined by “and” are separate entries in the source; they are usually repeats but may differ in a detail not shown here. Identical values can stand only once.

The assay deals with DIPGX9 (diffuse intrinsic pontine glioma line). The assay is described as follows: growth inhibition (% activity, log2 RLU normalised to DMSO / staurosporine); higher = more growth inhibition. The following applies: 33 µM. The method, boiled down: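 For each approved drug, the growth-inhibition value is the replicate median of per-plate normalised CellTiter-Glo data. Luminescence was log2-transformed and expressed as % activity between solvent and positive control wells. Drugs were applied in triplicate at a single final concentration of about 33 μM for 7 days at 37 °C, 5% CO2 to pHGG cell lines and H9-derived neural stem cells.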
For `CN1CCN2c3ccccc3Cc3ccccc3C2C1` (centres undefined), the growth inhibition is -0.0886%. Regarding `Cc1cn([C@@H]2C[C@@H](O)[C@H](CO)O2)c(=O)[nH]c1=O`, the growth inhibition is -2.07%. On to `Nc1ccc(C(=O)NCC(=O)O)cc1`, for which the growth inhibition was found to be 0.0884%.

Consider `CNC(=C[N+](=O)[O-])NCCSCc1ccc(CN(C)C)o1`, for which the growth inhibition turned out to be 2.2%. In the case of `COC1C(O)CC(=O)OC(C)CC=CC=CC(OC2CCC(N(C)C)C(C)O2)C(C)CC(CC=O)C1OC1OC(C)C(OC2CC(C)(O)C(O)C(C)O2)C(N(C)C)C1O` (centres undefined), the growth inhibition is 0.622%. With `Cc1c(Cl)cccc1Nc1ccccc1C(=O)O`, the growth inhibition was 2.29%. In the case of `CC(=O)OCC(=O)[C@@]12OC(C)(C)O[C@@H]1C[C@H]1[C@@H]3C[C@H](F)C4=CC(=O)C=C[C@]4(C)[C@@]3(F)[C@@H](O)C[C@@]12C`, the growth inhibition is 3.42%. In the case of `O=C1N=C(O)NC1(c1ccccc1)c1ccccc1` it was 0.659% and -0.0101%; in that of `CC[C@H](C)C(=O)O[C@H]1C[C@H](O)C=C2C=C[C@H](C)[C@H](CC[C@@H](O)C[C@@H](O)CC(=O)O)[C@H]21`, 1.14%; in that of `C=C[C@]1(C)C[C@@H](OC(=O)CSC(C)(C)CNC(=O)[C@H](N)C(C)C)[C@]2(C)[C@H](C)CC[C@]3(CCC(=O)[C@H]32)[C@@H](C)[C@@H]1O`, 1.8%. As for `N=C(N)c1ccc2cc(OC(=O)c3ccc(N=C(N)N)cc3)ccc2c1`, the growth inhibition is -0.893%. In the case of `CCC(=O)NCC[C@@H]1CCc2ccc3c(c21)CCO3`, the growth inhibition amounted to 0.325%. For the molecule `OCC(O)CN1CCN(c2ccccc2)CC1` (centres undefined), the growth inhibition is -1.86%. Regarding `CNC(=O)c1cc(Oc2ccc(NC(=O)Nc3ccc(Cl)c(C(F)(F)F)c3)c(F)c2)ccn1`, the growth inhibition was found to be 2.56%. `CCn1cc(C(=O)O)c(=O)c2cnc(N3CCCC3)nc21`: the growth inhibition was -0.749%. On to `Cc1c(-c2ccc(O)cc2)n(Cc2ccc(OCCN3CCCCCC3)cc2)c2ccc(O)cc12`, for which the growth inhibition came to 1.94%. As to `Nc1nc2n[nH]nc2c(=O)[nH]1`, the growth inhibition came to 22.6%. With `CCC(C)C1OC2(CCC1C)CC1CC(CC=C(C)C(OC3CC(OC)C(OC4CC(OC)C(O)C(C)O4)C(C)O3)C(C)C=CC=C3COC4C(O)C(C)=CC(C(=O)O1)C34O)O2` (centres undefined), the growth inhibition amounted to 2.33%. As for `O=C([O-])[C@H](O)[C@@H](O)[C@H](O)[C@H](O)CO.[Na+]`, the growth inhibition stood at 1.18%. Next, `CC(C(=O)O)c1ccc(C(=O)c2cccs2)cc1` (centres undefined): -0.699%.

Consider `COc1c2occc2cc2ccc(=O)oc12`, for which the growth inhibition was -1.09%. `C[C@@H]1CN(c2c(F)c(N)c3c(=O)c(C(=O)O)cn(C4CC4)c3c2F)C[C@H](C)N1`: the growth inhibition came to 1.04%. On to `Cc1cc(=O)n(-c2ccccc2)n1C`, for which the growth inhibition turned out to be 0.213%. As for `NCCCCCC(=O)O`, the growth inhibition came to 1.09%.

For `Nc1nc2[nH]cc(CCc3ccc(C(=O)N[C@@H](CCC(=O)O)C(=O)O)cc3)c2c(=O)[nH]1`, the growth inhibition is 0.403%. On to `Cc1onc(-c2ccccc2)c1C(=O)N[C@@H]1C(=O)N2[C@@H]1SC(C)(C)[C@@H]2C(=O)O`, for which the growth inhibition was -0.122%.

For the molecule `Nc1cccc2c1CN(C1CCC(=O)NC1=O)C2=O` (centres undefined), the growth inhibition worked out at 2.15%. As to `COc1ccccc1N1CCN(CC(O)COc2cccc3ccccc23)CC1` (centres undefined), the growth inhibition was 4.27%. For `CC1CNc2c(cccc2S(=O)(=O)N[C@@H](CCCNC(=N)N)C(=O)N2CC[C@@H](C)C[C@@H]2C(=O)O)C1` (some centres undefined), the growth inhibition was determined as 0.277%.
